Experiment [1] concerns the target Protein kinase C gamma type (Homo sapiens) (UniProt P05129). To be noted: at 1 µM.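 Note: each value is an averaged percent inhibition of the enzyme.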
The target of experiment [2] is T1, Protein kinase C iota type (Homo sapiens) (UniProt P41743).
T1 sequence (whole entry): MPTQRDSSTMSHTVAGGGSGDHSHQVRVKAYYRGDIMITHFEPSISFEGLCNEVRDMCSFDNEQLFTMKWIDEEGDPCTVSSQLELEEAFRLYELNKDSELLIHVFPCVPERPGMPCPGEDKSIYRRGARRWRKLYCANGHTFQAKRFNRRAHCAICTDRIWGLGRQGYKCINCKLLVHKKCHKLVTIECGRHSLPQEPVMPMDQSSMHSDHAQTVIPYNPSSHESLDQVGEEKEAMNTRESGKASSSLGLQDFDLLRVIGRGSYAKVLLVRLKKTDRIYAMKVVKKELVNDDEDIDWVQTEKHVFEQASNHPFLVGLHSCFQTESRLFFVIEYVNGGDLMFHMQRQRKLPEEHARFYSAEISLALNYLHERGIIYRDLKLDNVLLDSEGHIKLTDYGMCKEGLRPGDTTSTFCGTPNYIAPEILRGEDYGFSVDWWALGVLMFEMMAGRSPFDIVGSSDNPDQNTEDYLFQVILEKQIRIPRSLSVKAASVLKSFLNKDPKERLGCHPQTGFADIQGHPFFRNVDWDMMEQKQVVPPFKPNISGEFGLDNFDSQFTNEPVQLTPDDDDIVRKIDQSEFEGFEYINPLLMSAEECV
As to conditions: at 0.1 µM.

In experiment [3] the target is T1, Protein kinase C iota type (Homo sapiens). To be noted: at 1 µM.
For experiment [4], the target named is Protein kinase C theta type (Homo sapiens) (UniProt Q04759). As to conditions: at 0.1 µM.
For experiment [5] the target is unchanged. To be noted: at 1 µM.
For experiment [6], the target named is Protein kinase C beta type (Homo sapiens) (UniProt P05771). As to conditions: at 0.1 µM.
The target is the same in experiment [7]. To be noted: at 1 µM.
Experiment [8] concerns the target T2, Serine/threonine-protein kinase D1 (Homo sapiens) (UniProt Q15139).
T2 sequence (whole entry): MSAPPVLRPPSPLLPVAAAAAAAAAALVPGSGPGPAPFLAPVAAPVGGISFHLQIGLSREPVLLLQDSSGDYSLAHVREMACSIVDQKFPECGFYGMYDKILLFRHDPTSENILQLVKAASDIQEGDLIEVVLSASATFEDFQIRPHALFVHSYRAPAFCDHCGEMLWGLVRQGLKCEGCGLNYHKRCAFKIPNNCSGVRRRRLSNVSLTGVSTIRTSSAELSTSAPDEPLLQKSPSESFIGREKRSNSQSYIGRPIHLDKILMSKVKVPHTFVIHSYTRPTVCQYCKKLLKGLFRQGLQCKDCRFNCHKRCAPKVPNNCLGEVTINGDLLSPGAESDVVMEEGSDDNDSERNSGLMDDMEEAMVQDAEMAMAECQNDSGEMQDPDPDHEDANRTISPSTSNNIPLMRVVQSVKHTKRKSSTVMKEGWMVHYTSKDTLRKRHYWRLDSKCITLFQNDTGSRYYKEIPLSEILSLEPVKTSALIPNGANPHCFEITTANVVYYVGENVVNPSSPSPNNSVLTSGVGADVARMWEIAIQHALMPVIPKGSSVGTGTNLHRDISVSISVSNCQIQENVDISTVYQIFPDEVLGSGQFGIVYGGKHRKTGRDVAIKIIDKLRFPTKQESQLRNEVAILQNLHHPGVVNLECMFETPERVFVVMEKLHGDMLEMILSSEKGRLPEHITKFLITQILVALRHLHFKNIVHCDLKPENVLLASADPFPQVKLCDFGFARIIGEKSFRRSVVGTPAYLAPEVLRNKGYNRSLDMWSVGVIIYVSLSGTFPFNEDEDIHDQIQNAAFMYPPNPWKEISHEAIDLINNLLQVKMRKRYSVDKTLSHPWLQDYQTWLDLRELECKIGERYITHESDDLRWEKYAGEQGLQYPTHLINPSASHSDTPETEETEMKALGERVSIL
To be noted: at 0.1 µM.

For experiment [9], the target named is T2, Serine/threonine-protein kinase D1 (Homo sapiens). As to conditions: at 1 µM.
Experiment [10] deals with T3, Serine/threonine-protein kinase D2 (Homo sapiens) (UniProt Q9BZL6).
T3 sequence (whole entry): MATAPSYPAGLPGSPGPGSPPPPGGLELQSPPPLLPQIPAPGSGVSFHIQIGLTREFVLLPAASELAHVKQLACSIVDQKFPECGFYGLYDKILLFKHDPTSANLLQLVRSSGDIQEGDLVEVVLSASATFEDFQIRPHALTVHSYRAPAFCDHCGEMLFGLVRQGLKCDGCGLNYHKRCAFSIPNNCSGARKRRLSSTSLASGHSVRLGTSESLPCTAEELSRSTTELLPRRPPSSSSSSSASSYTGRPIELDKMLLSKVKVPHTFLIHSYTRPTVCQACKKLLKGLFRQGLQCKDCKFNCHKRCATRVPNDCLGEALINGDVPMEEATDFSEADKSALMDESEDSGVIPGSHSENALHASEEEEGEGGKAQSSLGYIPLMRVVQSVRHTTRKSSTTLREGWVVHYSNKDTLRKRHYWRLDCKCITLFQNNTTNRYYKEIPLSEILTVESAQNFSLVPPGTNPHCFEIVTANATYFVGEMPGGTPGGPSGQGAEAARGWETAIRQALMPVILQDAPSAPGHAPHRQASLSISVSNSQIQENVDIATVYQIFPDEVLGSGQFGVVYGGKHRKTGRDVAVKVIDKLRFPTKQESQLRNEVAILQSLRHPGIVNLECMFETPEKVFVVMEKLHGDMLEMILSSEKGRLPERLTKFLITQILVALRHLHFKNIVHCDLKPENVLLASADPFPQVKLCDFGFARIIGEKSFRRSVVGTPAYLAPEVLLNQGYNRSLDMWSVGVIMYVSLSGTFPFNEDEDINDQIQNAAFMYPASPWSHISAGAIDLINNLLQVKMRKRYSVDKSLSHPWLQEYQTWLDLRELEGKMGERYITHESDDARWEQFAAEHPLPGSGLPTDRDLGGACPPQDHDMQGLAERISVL
As to conditions: at 0.1 µM.

Experiment [11] addresses T3, Serine/threonine-protein kinase D2 (Homo sapiens). To be noted: at 1 µM.
For experiment [12], the target named is T4, Serine/threonine-protein kinase D3 (Homo sapiens) (UniProt O94806).
T4 sequence (whole entry): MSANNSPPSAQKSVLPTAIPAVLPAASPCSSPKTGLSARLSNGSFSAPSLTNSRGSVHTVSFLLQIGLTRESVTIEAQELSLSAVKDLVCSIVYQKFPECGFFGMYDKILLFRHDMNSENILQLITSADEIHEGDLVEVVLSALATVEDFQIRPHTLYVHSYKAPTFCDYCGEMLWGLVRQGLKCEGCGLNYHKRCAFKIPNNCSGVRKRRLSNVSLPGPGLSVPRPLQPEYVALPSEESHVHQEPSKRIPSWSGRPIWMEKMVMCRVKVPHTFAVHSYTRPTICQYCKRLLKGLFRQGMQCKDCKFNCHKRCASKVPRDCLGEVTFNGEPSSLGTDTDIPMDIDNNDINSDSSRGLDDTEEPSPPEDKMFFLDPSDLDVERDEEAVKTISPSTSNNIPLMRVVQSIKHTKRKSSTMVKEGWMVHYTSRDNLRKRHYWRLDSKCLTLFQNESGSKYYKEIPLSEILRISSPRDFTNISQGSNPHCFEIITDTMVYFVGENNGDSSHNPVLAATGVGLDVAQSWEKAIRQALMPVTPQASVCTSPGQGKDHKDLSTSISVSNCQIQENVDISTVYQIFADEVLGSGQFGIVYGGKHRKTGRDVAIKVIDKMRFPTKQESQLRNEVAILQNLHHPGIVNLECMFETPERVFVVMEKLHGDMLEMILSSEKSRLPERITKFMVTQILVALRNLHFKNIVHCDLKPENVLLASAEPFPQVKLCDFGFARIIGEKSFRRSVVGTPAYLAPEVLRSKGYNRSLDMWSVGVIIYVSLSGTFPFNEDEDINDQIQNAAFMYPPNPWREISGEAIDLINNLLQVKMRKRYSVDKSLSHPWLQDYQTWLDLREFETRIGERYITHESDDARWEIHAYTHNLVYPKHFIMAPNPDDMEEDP
To be noted: at 0.1 µM.

The target of experiment [13] is T4, Serine/threonine-protein kinase D3 (Homo sapiens). To be noted: at 1 µM.
In experiment [14] the target is T5, cGMP-dependent protein kinase 1 (Homo sapiens) (UniProt Q13976).
T5 sequence (whole entry): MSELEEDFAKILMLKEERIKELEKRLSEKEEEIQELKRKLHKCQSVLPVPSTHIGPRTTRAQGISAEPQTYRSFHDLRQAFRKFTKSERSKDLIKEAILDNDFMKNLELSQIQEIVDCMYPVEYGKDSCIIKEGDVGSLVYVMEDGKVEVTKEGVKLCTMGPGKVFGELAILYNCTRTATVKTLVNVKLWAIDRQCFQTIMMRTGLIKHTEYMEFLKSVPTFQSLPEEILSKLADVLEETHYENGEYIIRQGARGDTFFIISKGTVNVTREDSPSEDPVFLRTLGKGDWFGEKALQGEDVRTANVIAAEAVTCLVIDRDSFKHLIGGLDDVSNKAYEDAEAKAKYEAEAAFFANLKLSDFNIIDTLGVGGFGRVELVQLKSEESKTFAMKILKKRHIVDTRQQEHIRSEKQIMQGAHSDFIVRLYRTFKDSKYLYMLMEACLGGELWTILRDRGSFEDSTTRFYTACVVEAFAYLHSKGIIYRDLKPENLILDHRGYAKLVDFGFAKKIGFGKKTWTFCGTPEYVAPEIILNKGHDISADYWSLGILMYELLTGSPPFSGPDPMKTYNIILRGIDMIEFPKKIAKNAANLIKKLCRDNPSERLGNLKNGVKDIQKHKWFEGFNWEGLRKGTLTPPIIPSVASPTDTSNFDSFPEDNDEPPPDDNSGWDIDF
As to conditions: at 0.1 µM.

For experiment [15], the target named is T5, cGMP-dependent protein kinase 1 (Homo sapiens). To be noted: at 1 µM.
The target of experiment [16] is T6, cGMP-dependent protein kinase 2 (Homo sapiens) (UniProt Q13237).
T6 sequence (whole entry): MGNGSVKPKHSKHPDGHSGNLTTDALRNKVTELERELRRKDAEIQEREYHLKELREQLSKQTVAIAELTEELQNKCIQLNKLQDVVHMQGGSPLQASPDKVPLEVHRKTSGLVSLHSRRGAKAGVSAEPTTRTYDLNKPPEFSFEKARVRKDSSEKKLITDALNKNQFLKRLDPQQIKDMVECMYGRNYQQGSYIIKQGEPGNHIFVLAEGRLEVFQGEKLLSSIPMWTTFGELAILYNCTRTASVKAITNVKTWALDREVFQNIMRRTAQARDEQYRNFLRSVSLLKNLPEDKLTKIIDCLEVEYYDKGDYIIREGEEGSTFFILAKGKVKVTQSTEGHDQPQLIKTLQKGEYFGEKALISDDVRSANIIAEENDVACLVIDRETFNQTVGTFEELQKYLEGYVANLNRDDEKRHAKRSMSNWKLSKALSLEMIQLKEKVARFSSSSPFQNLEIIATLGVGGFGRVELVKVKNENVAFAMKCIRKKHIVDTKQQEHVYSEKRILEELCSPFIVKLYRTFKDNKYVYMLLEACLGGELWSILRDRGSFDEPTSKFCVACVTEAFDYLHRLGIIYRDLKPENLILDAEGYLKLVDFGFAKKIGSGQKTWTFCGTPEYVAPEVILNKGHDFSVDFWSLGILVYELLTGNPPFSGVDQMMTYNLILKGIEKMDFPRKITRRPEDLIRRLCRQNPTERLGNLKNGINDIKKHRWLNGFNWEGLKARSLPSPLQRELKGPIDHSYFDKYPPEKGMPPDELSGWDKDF
To be noted: at 0.1 µM.

For experiment [17], the target named is T6, cGMP-dependent protein kinase 2 (Homo sapiens). To be noted: at 1 µM.
The target in experiment [18] is T7, cAMP-dependent protein kinase catalytic subunit PRKX (Homo sapiens) (UniProt P51817).
T7 sequence (whole entry): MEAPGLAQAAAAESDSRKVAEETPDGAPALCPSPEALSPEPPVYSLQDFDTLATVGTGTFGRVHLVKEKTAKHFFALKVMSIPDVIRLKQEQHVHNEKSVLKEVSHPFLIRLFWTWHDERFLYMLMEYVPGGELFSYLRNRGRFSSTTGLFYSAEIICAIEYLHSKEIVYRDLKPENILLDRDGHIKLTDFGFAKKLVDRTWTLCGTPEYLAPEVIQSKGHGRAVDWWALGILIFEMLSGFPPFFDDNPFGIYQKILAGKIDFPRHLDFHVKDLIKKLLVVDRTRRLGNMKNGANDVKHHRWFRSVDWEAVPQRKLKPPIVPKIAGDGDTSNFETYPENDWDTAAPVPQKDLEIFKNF
To be noted: at 0.1 µM.

The target of experiment [19] is T7, cAMP-dependent protein kinase catalytic subunit PRKX (Homo sapiens). To be noted: at 1 µM.
Experiment [20] deals with Rho-associated protein kinase 1 (Homo sapiens) (UniProt Q13464). As to conditions: at 0.1 µM.
Chain of Rho-associated protein kinase 1 (Homo sapiens) (Q13464 2-1354 limits assumed): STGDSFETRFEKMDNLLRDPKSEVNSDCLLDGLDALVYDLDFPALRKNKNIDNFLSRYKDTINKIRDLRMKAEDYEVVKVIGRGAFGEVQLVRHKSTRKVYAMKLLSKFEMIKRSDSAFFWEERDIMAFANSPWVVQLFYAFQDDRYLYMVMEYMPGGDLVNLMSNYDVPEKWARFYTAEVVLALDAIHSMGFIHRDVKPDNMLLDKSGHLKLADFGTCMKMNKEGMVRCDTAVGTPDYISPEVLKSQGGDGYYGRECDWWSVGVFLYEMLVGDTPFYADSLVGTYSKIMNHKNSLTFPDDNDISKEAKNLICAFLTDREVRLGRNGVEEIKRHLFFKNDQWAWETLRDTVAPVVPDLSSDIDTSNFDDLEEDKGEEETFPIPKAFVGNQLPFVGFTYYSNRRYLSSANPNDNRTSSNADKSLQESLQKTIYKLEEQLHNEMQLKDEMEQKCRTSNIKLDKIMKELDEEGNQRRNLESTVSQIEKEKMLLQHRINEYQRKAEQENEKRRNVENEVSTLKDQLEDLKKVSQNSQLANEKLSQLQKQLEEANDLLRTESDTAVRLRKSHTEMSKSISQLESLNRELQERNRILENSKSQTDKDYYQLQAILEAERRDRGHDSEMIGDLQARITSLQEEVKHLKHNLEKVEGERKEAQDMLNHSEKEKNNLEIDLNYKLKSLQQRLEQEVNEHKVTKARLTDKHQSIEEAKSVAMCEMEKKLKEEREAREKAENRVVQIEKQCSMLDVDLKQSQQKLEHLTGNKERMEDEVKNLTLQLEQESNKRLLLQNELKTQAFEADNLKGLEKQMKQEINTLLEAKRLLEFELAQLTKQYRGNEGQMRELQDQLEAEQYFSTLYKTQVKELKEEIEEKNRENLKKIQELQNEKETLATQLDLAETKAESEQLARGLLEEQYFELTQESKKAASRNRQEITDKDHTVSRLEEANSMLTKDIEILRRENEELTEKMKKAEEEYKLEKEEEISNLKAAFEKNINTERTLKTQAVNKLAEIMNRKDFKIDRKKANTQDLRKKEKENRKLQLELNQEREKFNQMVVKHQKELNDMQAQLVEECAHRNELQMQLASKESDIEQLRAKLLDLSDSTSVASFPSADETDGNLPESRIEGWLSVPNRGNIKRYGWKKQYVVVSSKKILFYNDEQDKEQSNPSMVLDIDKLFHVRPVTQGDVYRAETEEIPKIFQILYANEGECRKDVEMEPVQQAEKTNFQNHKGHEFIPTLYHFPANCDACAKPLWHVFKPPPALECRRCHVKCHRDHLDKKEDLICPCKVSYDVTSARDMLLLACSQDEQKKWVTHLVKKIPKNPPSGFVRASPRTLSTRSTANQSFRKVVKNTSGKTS

Chain of Protein kinase C theta type (Homo sapiens) (Q04759 whole entry, looked up): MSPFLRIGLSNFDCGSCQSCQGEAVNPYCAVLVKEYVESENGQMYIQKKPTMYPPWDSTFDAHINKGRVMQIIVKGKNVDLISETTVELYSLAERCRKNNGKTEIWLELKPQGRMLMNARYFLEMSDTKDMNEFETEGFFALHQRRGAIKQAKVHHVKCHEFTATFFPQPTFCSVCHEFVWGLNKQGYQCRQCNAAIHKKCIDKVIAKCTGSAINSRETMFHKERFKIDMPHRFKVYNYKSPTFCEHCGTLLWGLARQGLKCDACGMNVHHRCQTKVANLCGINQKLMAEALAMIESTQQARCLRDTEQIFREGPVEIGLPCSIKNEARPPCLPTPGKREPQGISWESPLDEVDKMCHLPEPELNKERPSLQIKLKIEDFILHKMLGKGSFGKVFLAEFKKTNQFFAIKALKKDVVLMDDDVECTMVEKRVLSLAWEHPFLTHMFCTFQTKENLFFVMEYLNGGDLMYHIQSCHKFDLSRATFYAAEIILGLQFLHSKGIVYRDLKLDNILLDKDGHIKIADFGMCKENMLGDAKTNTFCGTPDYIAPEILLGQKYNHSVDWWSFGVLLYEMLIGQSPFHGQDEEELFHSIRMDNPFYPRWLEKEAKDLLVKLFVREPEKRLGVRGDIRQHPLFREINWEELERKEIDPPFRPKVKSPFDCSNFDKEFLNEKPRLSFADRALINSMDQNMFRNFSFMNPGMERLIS
Chain of Protein kinase C beta type (Homo sapiens) (P05771 2-671 limits assumed): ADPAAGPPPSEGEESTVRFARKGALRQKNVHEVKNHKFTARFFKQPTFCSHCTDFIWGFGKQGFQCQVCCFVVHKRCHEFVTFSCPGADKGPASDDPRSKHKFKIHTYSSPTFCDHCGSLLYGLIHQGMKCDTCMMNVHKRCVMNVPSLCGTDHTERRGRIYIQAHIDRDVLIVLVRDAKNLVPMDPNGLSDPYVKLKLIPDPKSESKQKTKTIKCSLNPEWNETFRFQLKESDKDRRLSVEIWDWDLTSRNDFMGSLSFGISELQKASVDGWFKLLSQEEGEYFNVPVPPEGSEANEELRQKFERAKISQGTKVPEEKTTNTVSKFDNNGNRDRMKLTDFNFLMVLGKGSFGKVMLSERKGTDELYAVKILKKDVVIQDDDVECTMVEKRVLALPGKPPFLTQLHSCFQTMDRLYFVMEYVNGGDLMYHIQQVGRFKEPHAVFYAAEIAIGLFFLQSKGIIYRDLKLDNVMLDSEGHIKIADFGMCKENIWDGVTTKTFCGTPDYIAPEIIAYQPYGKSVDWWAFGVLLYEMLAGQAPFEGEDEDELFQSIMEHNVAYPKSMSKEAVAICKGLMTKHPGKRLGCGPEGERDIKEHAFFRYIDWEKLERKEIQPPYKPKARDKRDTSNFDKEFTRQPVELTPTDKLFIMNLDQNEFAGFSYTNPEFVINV

What is called inhibition is the drop in the measured response relative to a control, in per cent. Consider `CNC(=O)c1cncc(/C=C/c2c(C)cccc2C)c1`, for which the inhibition is 0.78% in experiment [1]; -1.41% in [2]; -1.56% in experiment [3]; -0.68% in experiment [4]; 0.76% in experiment [5]; -0.12% in [6]. For the same molecule, the inhibition in experiment [7] is 1.01%; in [8], -2.84%; in experiment [9] it was -2.47%; in [10], -2.56%; in [11] it was -2.22%; in [12], -2.33%. Besides, the inhibition was -3.04% in experiment [13]; -0.33% in experiment [14]; 4.28% in [15]; 0.8% in [16]; 1.58% in experiment [17]; 0.26% in [18]. The inhibition in experiment [19] was 0.53%; in experiment [20], -0.35%.

The values are drawn from ChEMBL document CHEMBL1961873, “Compounds: GSK PKIS; Assays: Nanosyn kinase panel” (2012).
